# Laboratory results taken from PubChem BioAssay (NCATS).
# Inconclusive results are not listed. Calls of active or inactive are those of the source. The call rests on the fitted dose curve; in most records, active means well fitted cell-killing curve with a large enough effect; inconclusive means small, poorly fitted or top-dose-only effect, or effect the other way; inactive means no such curve, though single readings can be large or run the other way.
# Assay: Quantitative High-Throughput drug screen in 47 multiple myeloma cell lines against the NCATS MIPE library collection: AMO1_DSMZ cell viability assay (AID 1918927; further: nearly all actives have a fitted effect of over 30% in size)
# Settings: AMO1 myeloma cells viability, CellTiter-Glo ATP luminescence, 48 h; series mostly up to 45.8 µM
# Source text: PI: Beverly A. Mock Ph.D.
# Laboratory of Cancer Biology and Genetics,
# Center for Cancer Research, National Cancer Institute,
# National Institute of Health, Bethesda, Maryland
# Drug resistance and disease progression are common in multiple myeloma (MM) patients, underscoring the need for new therapeutic combinations. […] We hypothesized that effective combinations would reduce MYC expression and enhance p16 activity. […] These preclinical data identify potentially useful drug combinations for evaluation in drug-resistant MM and reveal potential mechanisms of combined drug sensitivity.
# Described herein is the primary MIPE qHTS used to cherrypick compounds. Validated compounds were then further tested for potential synergistic activiy.
# [1] Peat TJ, Gaikwad SM, Dubois W, Gyabaah-Kessie N, Zhang S, Gorjifard S, Phyo Z, Andres M, Hughitt VK, Simpson RM, Miller MA, Girvin AT, Taylor A, Williams D, D'Antonio N, Zhang Y, Rajagopalan A, Flietner E, Wilson K, Zhang X, Shinn P, Klumpp-Thomas C, McKnight C, Itkin Z, Chen L, Kazandijian D, Zhang J, Michalowski AM, Simmons JK, Keats J, Thomas CJ, Mock BA. Drug combinations identified by high-throughput screening promote cell cycle transition and upregulate Smad pathways in myeloma. Cancer Lett. 2023 Aug 1;568:216284. doi: 10.1016/j.canlet.2023.216284. Epub 2023 Jun 24. PMID: 37356470; PMCID: PMC10408729.
# SEQUENCE No. (e.g., 1, 2, 3, etc.); […] (e.g., Cells, Incubation, Reagent, etc.); VALUE and DESCRIPTION.
# 1; Cells; 5 uL; white, solid bottom 1536-well Greiner assay plate.
# 2; Compounds; 23 nL; Kalypsis pin tool (Wako USA) equipped with a 1536-well pin head to transfer to the assay plates.
# 3; Incubation; 48 hours; 37C incubation.
# 4; Reagent;5uL; CellTiter Glo (Promega).
# 5; Detector; 425V; Luminescence; Viewlux PerkinElmer.
# NOTES (numbers refer to Sequence numbers above)
# 1. The cell-based screening methods employed in this study were like those previously published. Briefly, the corresponding myeloma cell lines were screened in 1,536-well plates with 500 cells, 5-uL per well for inhibition of cell viability (assessed by measuring ATP levels with CellTiterGlo).
# 2. NCATS MIPE 4.0 library of approved and investigational drugs were added using the Kalypsis pin tool. Wells treated with DMSO only for 100% viability and media only wells for 0% viability were used as controls.
# 3. The assay plates were covered and incubated for 48 hours in a 37C, 5% CO2 incubator with controlled humidity.
# 4. After 48 hours, CellTilter-GloTM luminescent substrate mix (Promega) reagent was added to the assay plate and plates we incubated for 5 min at room temperature.
# 5. Signal was measured as median relative luminescence units on a ViewLux (PerkinElmer) multiplate reader.
# [1] Heske CM, Davis MI, Baumgart JT, Wilson K, Gormally MV, Chen L, Zhang X, Ceribelli M, Duveau DY, Guha R, Ferrer M, Arnaldez FI, Ji J, Tran HL, Zhang Y, Mendoza A, Helman LJ, Thomas CJ. Matrix Screen Identifies Synergistic Combination of PARP Inhibitors and Nicotinamide Phosphoribosyltransferase (NAMPT) Inhibitors in Ewing Sarcoma. Clin Cancer Res. 2017 Dec 1;23(23):7301-7311. doi: 10.1158/1078-0432.CCR-17-1121. Epub 2017 Sep 12. PMID: 28899971; PMCID: PMC6636827.
# Potency means the concentration at half of the fitted maximal effect.
row,Compound,Potency
1,Cn1cncc1[C@@](N)(c1ccc(Cl)cc1)c1ccc2c(c1)c(-c1cccc(Cl)c1)cc(=O)n2C,7.43 µM (active)
2,O=C(O)c1ccc2c(c1)nc(Nc1cccc(Cl)c1)c1ccncc12,5.9 µM (active)
3,CNC(=O)c1cc(Oc2ccc(NC(=O)Nc3cc(C(C)(C)C)nn3-c3ccc4ncccc4c3)c(F)c2)ccn1,7.43 µM (active)
4,C=C1C(=CC=C2CCCC3(C)[C@@H]([C@H](C)C=CC=CC(O)(CC)CC)CC[C@@H]23)C[C@@H](O)C[C@@H]1O (stereo not given in full),14.8 µM (active)
5,Cc1nc(N)ncc1-c1nc(N2CCOCC2)c2sc(C(C)(C)O)cc2n1,1.32 µM (active)
6,O=C(Nc1nc2cccc(-c3ccc(CN4CCS(=O)(=O)CC4)cc3)n2n1)C1CC1,5.9 µM (active)
7,CC(C)[C@H](C(=O)Nc1ccc(C(=O)NO)cc1)c1ccccc1,0.469 µM (active)
8,O=C(c1cncc(Br)c1)N1CCC(N2CCCC2)CC1,inactive
9,C1Cc2[nH]nc(-c3nn[nH]n3)c2C1,inactive
10,CC(C)(O)CCc1ccc(OCc2cc(-c3cccc(OC(F)F)c3)c3ncccc3c2)cc1,inactive
11,CN1CC[C@@H](c2c(O)cc(O)c3c(=O)cc(-c4ccccc4Cl)oc23)[C@@H](O)C1,0.0264 µM (active)
12,COC(=O)c1ccc2c(C(=Nc3ccc(N(C)C(=O)CN4CCN(C)CC4)cc3)c3ccccc3)c(O)[nH]c2c1,4.69 µM (active)
13,CC(C)(C)c1cnc(CSc2cnc(NC(=O)C3CCNCC3)s2)o1,1.48 µM (active)
14,Cc1ccc(C(=O)Nc2cccc(C(F)(F)F)c2)cc1-c1ccc2nc(NCCN3CCOCC3)ncc2c1,3.72 µM (active)
15,CC1COC2(CCN(c3nc(=O)c4cc(C(F)(F)F)cc([N+](=O)[O-])c4s3)CC2)O1 (stereo not given),inactive
16,CCCCOc1c(C(=O)c2c(F)cc(C)cc2F)cnc2n[nH]cc12,1.66 µM (active)
17,Cc1cc(Nc2cc(N3CCN(C)CC3)nc(C=Cc3ccccc3)n2)n[nH]1,8.55 µM (active)
18,Cc1ccc(C(=O)Nc2ccc(CN3CCN(C)CC3)c(C(F)(F)F)c2)cc1C#Cc1cnc2cccnn12,2.96 µM (active)
19,COc1ccc(OC)c(-c2nnc3ccc(-c4ccc(OC)c(O[C@@H]5CCOC5)c4)nn23)c1,26.4 µM (active)
20,c1nc2nc(Nc3ccc(N4CCOCC4)cc3)nc(NC3CCCCC3)c2[nH]1,4.69 µM (active)

row,Compound,Potency
1,Cc1ccc(NC(=O)C2(c3ccc4c(c3)OC(F)(F)O4)CC2)nc1-c1cccc(C(=O)O)c1,0.0526 µM (active)
2,Cc1cn(-c2cc(NC(=O)c3ccc(C)c(Nc4nccc(-c5cccnc5)n4)c3)cc(C(F)(F)F)c2)cn1,inactive
3,CC(C)C[C@H](NC(=O)CNC(=O)c1cc(Cl)ccc1Cl)B(O)O,0.0469 µM (active)
4,C=C1C(=CC=C2CCC[C@]3(C)[C@@H]([C@H](C)C=C[C@H](C)C(C)C)CC[C@@H]23)C[C@@H](O)C[C@@H]1O,0.235 µM (active)
5,Clc1ccc2ncc(-c3cccc(NC4CNC4)n3)n2c1,4.69 µM (active)
6,CC(C)(O)c1cc2nc(-c3cnc(N)nc3)nc(N3CCOCC3)c2s1,0.0935 µM (active)
7,NC(=O)Nc1cc(-c2cccc(F)c2)sc1C(=O)N[C@H]1CCCNC1,0.662 µM (active)
8,O=C(NC1CCNCC1)c1[nH]ncc1NC(=O)c1c(Cl)cccc1Cl,1.18 µM (active)
9,COc1cccc2nc(-c3cccs3)nc(NN3C(=O)C=C(C)C3=O)c12,0.0935 µM (active)
10,Fc1cc(-c2cccc3ncc(-c4cnn(C5CCNCC5)c4)nc23)cc(F)c1CN1CCOCC1,8.33 µM (active)
11,CC(C)c1ccc(Cn2ccc3c4c(N)nc(NC5CC5)nc4ccc32)cc1,0.935 µM (active)
12,CC(C)CC(=O)Nc1n[nH]c2c1CN(C(=O)C1CCN(C)CC1)C2(C)C,1.66 µM (active)
13,O=c1c2ccccc2nc2n1CCc1c-2[nH]c2ccccc12,inactive
14,COCCn1c2c([n+](Cc3cnccn3)c1C)C(=O)c1ccccc1C2=O,0.0526 µM (active)
15,O=C1CCC[C@@H]2[C@H]3CCC[N+]4([O-])CCC[C@@H](CN12)[C@@H]34 (stereo not given in full),inactive
16,Cc1c(NC(=O)OC[C@@H]2COCCN2)cn2ncnc(Nc3ccc4c(cnn4Cc4cccc(F)c4)c3)c12,3.32 µM (active)
17,CNC(=O)c1ccccc1Nc1nc(Nc2ccc(N3CCOCC3)cc2OC)ncc1Cl,0.418 µM (active)
18,CC[C@H]1CN2CCc3cc(OC)c(OC)cc3[C@H]2C[C@@H]1C[C@@H]1NCCc2cc(OC)c(OC)cc21,0.235 µM (active)
19,CNC(=O)c1ccc(N2C(=S)N(c3cnc(C#N)c(C(F)(F)F)c3)C(=O)C23CCC3)cc1F,0.332 µM (active)
20,Cn1c2ccccc2c2c3c(c4c5ccccc5n(CCC#N)c4c21)CNC3=O,0.935 µM (active)
